Experimental data taken from PubChem BioAssay AID651658 (Broad Institute, 2012).
About 5,100 (1.5%) of roughly 340,000 compounds were called active. The full list was thinned out, with actives kept by preference. Values without a mark were called inactive.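 The calls were made as follows: active = mean Tm shift, scaled 0 neutral to 100 positive control, at about 1.3% or above, every replicate too (limit read from the data); inconclusive = no clear call, values can overlap the other calls; inactive = the rest.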

These compounds were tested against Fibroblast growth factor 22 (Homo sapiens) (UniProt Q9HCT0) (assay: FGF22 ligand-induced thermal stabilization – biophysical, thermal shift, single point, FGF22 synaptogenesis inhibitor project, primary screen (AID 651658)). Conditions: recombinant FGF22 thermal shift, SYPRO orange fluorescence; at 9.99 µM; stronger effect = higher value; percent of sucrose octasulfate shift, DMSO zero.
Fibroblast growth factor 22 (Homo sapiens), sequence (Q9HCT0 whole entry, looked up): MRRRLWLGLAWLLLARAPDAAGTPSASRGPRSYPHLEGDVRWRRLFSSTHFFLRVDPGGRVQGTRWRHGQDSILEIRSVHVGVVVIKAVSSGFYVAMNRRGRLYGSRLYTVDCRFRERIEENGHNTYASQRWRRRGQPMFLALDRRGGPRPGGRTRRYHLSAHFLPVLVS

In order of rising activity (Tm shift, normalised):
1. CN(c1ccccc1)S(=O)(=O)c1ccc(C(=O)N2CCN(c3ccccc3Cl)CC2)cc1  -0.343%
2. Cn1cc(C(=O)c2ccc(Cl)cc2Cl)cc1C(=O)NN  -0.308%
3. CCC(=O)Nc1ccc2c(c1)C(=O)N(C)[C@@H]1CC[C@@H](CC(=O)NCc3ccccc3Cl)O[C@H]1CO2  -0.111%
4. COc1ccc2c3c(n(C)c2c1)[C@H](CO)N(CC1CC1)CC31CCN(C(=O)c2ccccc2)CC1  -0.078%
5. CS(=O)(=O)N1[C@H](CO)[C@H](c2ccccc2)C12CN(C(=O)C1CC1)C2  -0.066%
6. Cc1nn(-c2ccccc2)c(C)c1NC(=O)COC(=O)c1cc(Cl)ccc1O  -0.058%
7. CCNC(=O)C1(C)CCCN(C(=O)c2ccc3ccccc3n2)C1 (stereo unspecified)  -0.027%
8. C[C@H]1CCCCO[C@@H](CN(C)Cc2ccccc2)[C@@H](C)CN([C@@H](C)CO)C(=O)c2cc(NC(=O)CCCN(C)C)ccc2O1  -0.026%
9. Cc1ccc(S(=O)(=O)N(C)C[C@@H]2Oc3ccc(NC(=O)c4ccncc4)cc3CC(=O)N([C@H](C)CO)C[C@H]2C)cc1  -0.013%
10. C[C@@H]1CN([C@H](C)CO)S(=O)(=O)c2ccc(C#CC3(O)CCCC3)cc2O[C@@H]1CN(C)C(=O)c1cccnc1  -0.011%
11. Cc1ccccc1NC(=O)Cc1nc(COC(=O)CNC(=O)c2ccc(Cl)cc2Cl)cs1  0.003%
12. O=C(Nc1ccc(C(F)(F)F)cc1)N[C@@H]1CC[C@@H](CCNC(=O)c2ccccc2F)O[C@H]1CO  0.08%
13. CCC(=O)N1[C@@H](CO)[C@@H](c2ccc(C3=CCCC3)cc2)C12CN(C(=O)COC)C2  0.109%
14. COc1ccc(Cl)cc1NC(=O)CN(C)C(=O)c1cc(-c2cccs2)nn1-c1ccccc1  0.161%
15. O=C(NCC[C@H]1CC[C@@H](NC(=O)c2cnccn2)[C@H](CO)O1)Nc1ccc(Cl)cc1  0.223%
16. COc1ccc(S(=O)(=O)N[C@@H]2CC[C@@H](CC(=O)N3CCC(Cc4ccccc4)CC3)O[C@@H]2CO)cc1  0.502%
17. CC1(C)CC(=O)C(CC(=O)N2CCC(Cc3ccccc3)CC2)C(=O)C1  41.9%

With `O=C(COC(=O)c1cc(-c2cccs2)nn1-c1ccccc1)Nc1cc([N+](=O)[O-])ccc1Cl` the activity (Tm shift, normalised) was 43.8% (active).
With `O=C(c1ccc2ccccc2n1)N1CCN(c2ccccc2Cl)CC1` the activity (Tm shift, normalised) was 43.4% (active).
`CC1(C)CC(=O)C(C2c3ccccc3S(=O)(=O)c3ccccc32)C(=O)C1` was tested, and the activity (Tm shift, normalised) was 42.9% (active).
For `CC(=O)Cc1nsc(NC(=O)c2ccc(Cl)cc2Cl)n1`, the activity (Tm shift, normalised) was 44.2% (active).
